USP30 block: inhibitors of human USP30 deubiquitinase; Q70CQ3; inhibition, % at 25 µM; 5.3% of 47,000 active; AID 1645860; purified USP30, Ub-rhodamine cleavage fluorescence
USP28 block: inhibitors of human USP28 deubiquitinase; Q96RU2; purified USP28, Ub-rhodamine cleavage fluorescence, 30 min; inhibition, % at 25 µM; 3% of 47,000 active; AID 1645857
USP8 block: human USP8 deubiquitinase inhibition | purified USP8, Ub-rhodamine cleavage fluorescence, 30 min | inhibition, % at 20 µM | AID 1645853 | 4.2% of 47,000 active
USP17 inh: human USP17-like deubiquitinase inhibition; 6.5% of 47,000 active; A8MUK1; AID 1645855; purified USP17, Ub-rhodamine cleavage fluorescence, 3 h; inhibition, % at 50 µM
Each line names hits and unclear results; the compound was inactive in the other large screens. Hits are enriched below; roughly 13% of the tested compounds scored in any of these assays. No stated cut-off is given here; in the data, active means inhibition above about 30%; inactive means the rest.

Cn1c2ccccc2c(=O)c2c(=O)n(Cc3ccco3)c(C3CCCCC3)nc21	USP8 block 30
O=C(CCCC(=O)c1ccccc1)Nc1ccc(F)cc1Cl	USP8 block 35.1, USP17 inh 30.3
CCOc1ccccc1NC(=O)Cn1nnc(C(=O)Nc2cc(C)cc(C)c2)c1N	none (no result: USP17 inh)
CC1(C)CC(=O)C2(Cc3cc([N+](=O)[O-])ccc3N3CCCC32)C(=O)C1 (configuration not stated)	USP17 inh 36.0
CCc1nc2sc(C(C)C)nn2c1S(=O)(=O)N1CCCCCC1	USP30 block 35.6
O=C1C/C(=C\c2cccc([N+](=O)[O-])c2)Cc2ccccc21	USP30 block 38
Cc1nc2sc(C(=O)Nc3ccccc3Br)c(N)c2c(C)c1C	USP30 block 51, USP28 block 33, USP17 inh 46
Cc1cccc(NC(=O)Cn2c(=O)nc(N(C)c3ccccc3)c3ccccc32)c1	USP28 block 41
Cc1ccc(Cl)cc1N1CCN(C(=O)CN2Cc3ccccc3C2=O)CC1	USP28 block 47
Cc1ccccc1NS(=O)(=O)c1cc(C(=O)NCc2ccncc2)ccc1C	none
CC(NC(=O)CN1CCc2cc(S(N)(=O)=O)ccc21)c1ccccc1Cl (configuration not stated)	none
O=C(Nc1ccccn1)C1CCC(Cn2cnc3ccccc3c2=O)CC1 (configuration not stated)	none
CCc1nnc(NC(=O)Cn2ncc3ccccc32)s1	none
COc1ccccc1CN1C(=O)CCC1(C)C(=O)NC1CCCC1 (configuration not stated)	none
N#Cc1ccc(C(=O)Nc2cc(C(F)(F)F)ccc2-n2cncn2)cc1	none
COc1ccc(Cn2ccc3nc(N4CCOCC4)c(C#N)cc3c2=O)cc1	USP30 block 53.5, USP28 block 30.6, USP17 inh 67.9
Cc1ccccc1NC(=O)C(Sc1ccc(NC(=O)c2ccccc2C(=O)O)cc1)c1ccccc1 (configuration not stated)	none
Cc1cccc(C(=O)OCC(=O)N2CCC(Cc3ccccc3)CC2)c1O	none
O=C(NCc1ccccc1Cl)c1cc(S(=O)(=O)N2CCC3(CC2)OCCO3)ccc1F	none
O=C(COC(=O)c1cc2c(s1)CCC2)c1ccc2[nH]c(=O)[nH]c2c1	USP28 block 66, USP8 block 70, USP17 inh 56
Cc1cc(-c2cnc(NCc3ccc(F)cc3)nc2-c2ccco2)on1	USP8 block 35, USP17 inh 33
O=C(CC1C(=O)N(C2CCCC2)c2nc3ccccc3n21)Nc1ccc(F)cc1 (configuration not stated)	none
COc1ccc(-c2cc(C(=O)NC3CC3)nn2C2CCS(=O)(=O)C2)cc1 (configuration not stated)	none
COCCn1cnc2c1c(=O)n(CC(=O)NCc1ccccc1OC)c(=O)n2Cc1ccccc1	USP30 block 45, USP17 inh 31
Cc1nc(-c2ccccn2)sc1C(=O)NC(C)c1ccncc1 (configuration not stated)	none (no result: USP30 block, USP28 block)
O=[N+]([O-])c1ccc2nc3c(c(-c4ccccc4)c2c1)CNCC3	USP8 block 82.4, USP17 inh 48.4
CC(=O)N(Cc1nn(C)c2c1CN(S(=O)(=O)c1ccccc1F)CC2)c1ccccc1	none
COc1ccc(C)cc1NC(=O)c1cc2cccnc2n(C)c1=O	USP17 inh 37 (no result: USP30 block, USP28 block)
O=C(CSc1c[nH]c2ccccc12)Nc1ccc2c(c1)OCO2	none
Cc1cc(Nc2ccc(C)c(Cl)c2)n2nc(-c3cccnc3)nc2n1	none
COc1cccc(CN2C(=O)c3cc4occc4n3CC2(C)C(=O)NC2CCCCCC2)c1 (configuration not stated)	none
Cc1cc(-c2cnc(NCc3cccc(F)c3)nc2[C@@H]2CCCO2)on1	USP28 block 35
O=C(NC1CC1)c1nc(-c2cn(-c3ccc(F)cc3)nn2)no1	none
CCS(=O)(=O)N1Cc2ccccc2CC1C(=O)Nc1nc2ccccc2s1 (configuration not stated)	USP8 block 32
Cc1cccc(C)c1NC(=O)C1(NC(=O)c2ccc(Br)cc2)CCCCC1	USP8 block 43, USP17 inh 35
O=C(Cc1ccc(-n2c(=O)[nH]c3ccsc3c2=O)cc1)N1CCC(Cc2ccccc2)CC1	USP28 block 37.4, USP17 inh 46.6
COc1ccc(C)cc1NC(=O)CSc1nc(C)nc2c1oc1ccccc12	USP17 inh 51.5
Cc1cccc(-n2nnc(C(=O)NC3CCCCC3)c2N)c1	none
Cc1ccc2nc(CNc3cccc(Cl)c3)cc(=O)n2c1	USP17 inh 30
CCC(=O)Nc1ccc2c(c1)nc(CSc1nccc(C)n1)n2CC	USP28 block 92
